Measurements published in article PMC12864922, “TDP-43 directly inhibits mRNA accumulation in neurites through modulation of mRNA stability”.
Over roughly 9,900 sequences, “r (bound/input frequency ratio)” has its median near 0.7; the highest 2% begin near 6.5. This excerpt belongs to a sample that is enriched for the highest values.

B1: ENSMUSG00000032194.139|Kank2 (ssRNA)
RNA: GGGAGUUCUACAGUCCGACGAUCGCUUCGAUAUCCGCAUGCUAGGAAAUGACCAACUUACAAGAAGUUAUGCUGACCUCCCUGUUCCCCACGGGGAGUGCUUGGCAGAGGAGACUACUUCUAGAAAUACUUUCAGACCUACAGACAAAAAAGAAAAAAGGCCAUUCCGGAGUGACUCCCAGCAUCACAGCCCAGAACCUCCUCCUCAAAGGAGAGUAAACAGAGACUGUGAUACUGACCAAGUACAGGCGCUCGCUAUGAAGCCCAUAUGUUCCUGAUUAAGAGCUGGCUGGCCUCAGAGCACCUCUUGCGGUCGCACUAGUGUGGAAUUCUCGGGUGUCAAGG
B2: ENSMUSG00000004113.476|Cacna1b|225:230 (ssRNA)
RNA: GGGAGUUCUACAGUCCGACGAUCGCUUCGAUAUCCGCAUGCUAAGAGAGAGAGAUCCAGUCAUGCAACACAAAUGGGAUCUACUUUUAAACAACAGUCCUUUGACUAGUUUGCUGCCUGAAUAAUAUUUACAAACUAAACUUUGGAUUCUGCUCUUGUUUCUACAAUGAUUUUUUGUAUAAAGCAAAGUCCUUGGAUUAAAUAAAAACAACCCAAAAAAAAAAUCAAAAUCAAAACCCAGGAUGCAACUGGGUGAUACCUGAGGACACACACACUCAGUGCGUCGGUGGAGAGGGUAUACUGCCUCUUGCGGUCGCACUAGUGUGGAAUUCUCGGGUGUCAAGG
B3: ENSMUSG00000090935.398|Synj2bp (ssRNA)
RNA: GGGAGUUCUACAGUCCGACGAUCGCUUCGAUAUCCGCAUGCUAAAUUUCCUUCUUUUCAGUAAAUUGGCCAGACUAUUAUUUUGACAUAAGAUUAUGAAGAGUUUUCCCGACAGUCUAGCAGUCACUUAACAGAUGUUGAUUGCACAUUAGUUUUGUCAGGACACCUUUAUAAAAAGAGAAAUGCACAUAUUUCAUCCAAAGGGACAUUGUGGUUACAGUUAGGAAGGAAACCCUUAAAAUGGAGUUAGUUAUCUAAGUGUAAGUUGUUUAUAUUACAGACAGCAAAAGAAAAUAGCUCCUGACUCUUGCGGUCGCACUAGUGUGGAAUUCUCGGGUGUCAAGG
B4: ENSMUSG00000043670.39|Diras1 (ssRNA)
RNA: GGGAGUUCUACAGUCCGACGAUCGCUUCGAUAUCCGCAUGCUAGCUCCUGCUCCUUCUCCCCCUCCUUCCUUCCUUUGCCUUGCCCCUCCCUCCUCCAUCUCUCUUCCCUCUUCCUGUCCCCACCAGCCUACAGUAAGGUUGGGCUCCAUCCCUGCCUCUUCACACCUCCAUAGCUUCAUCCUUUGCAGACCUCUCCCUCUAUAUCUCUUUGCUCCCCCACCCCCAUUCUAUCUGCACCCCACAACCACACACUGGAGGUUUGAUCCCUGUGGAUCUGAAAACAGGGACCUGGCUAAGGAACUCUCUUGCGGUCGCACUAGUGUGGAAUUCUCGGGUGUCAAGG
B5: ENSMUSG00000061578.1409|Ksr2 (ssRNA)
RNA: GGGAGUUCUACAGUCCGACGAUCGCUUCGAUAUCCGCAUGCUAGGACCUCAGGCCCACUGUUUUCUCCAUGUCUGUCUGUACUGACUGUUGCAGAAUGAGCUGAUGUAUGAUCUUGAUUCUCCAUUUUCCUUCUGGACCACAUGUCUCUUCCUUUUCCUUUUUAGAUCUGUCUUGCUCUCUGUCUCUCUCACUCAUUGCCAACAUGUUGCUGGGAAAGAAUAUUUGAUUUAGAUGCCAAUCAGGAAGGCAAGUAGGAUGGAUGGAUGAGUGAGUGGAUAGGUAGGUAUAUAAAUGGAUGGAUGCUCUUGCGGUCGCACUAGUGUGGAAUUCUCGGGUGUCAAGG
B6: ENSMUSG00000043670.204|Diras1|34:38;48:57;63:70;103:107;136:148;172:177;180:184;189:193 (ssRNA)
RNA: GGGAGUUCUACAGUCCGACGAUCGCUUCGAUAUCCGCAUGCUAGUGUCCCACCCAGAUGAGGGUGACUUAGAAUUCACACAUUAUGUGCCACACACACACGAUGGCACACACACUGUCUUGGGAUGGGGUGUUCUUGCACCACUUACACAUCUUAGUGAGACCACAGUGUAAGUGGCCCACACACACACACGGGGGGGGCACCUAGACAUUGUGCACACACUCAUACGCUCACACAUUUCAGGGGUGGGUGACACAGGCCUGUCUGAUGAGCACCAGGUCUGUUCCAGGCUGUGGCAAGCUGGCUCUUGCGGUCGCACUAGUGUGGAAUUCUCGGGUGUCAAGG
B7: ENSMUSG00000043670.197|Diras1 (ssRNA)
RNA: GGGAGUUCUACAGUCCGACGAUCGCUUCGAUAUCCGCAUGCUAAUCUGCGAGACUGUCCAGGAGACUUGAGUGGCUCCUGGGCCUGUGUCCCACCCAGAUGAGGGUGACUUAGAAUUCUGUGUUUAUGUGCCUGUGUGUGUGGAUGGGUGUGUGUCUGUCUUGGGAUGGGGUGUUCUUGCACCACUUUGUGUUCUUAGUGAGACCACAGUGUAAGUGGCCGUGUGUGUGUGUGGGGGGGGGCACCUAGACAUUGUGGUGUGUCUGUAUGGCUCUGUGUUUUCAGGGGUGGGUGACACAGGCCUCUCUUGCGGUCGCACUAGUGUGGAAUUCUCGGGUGUCAAGG
B8: ENSMUSG00000043670.201|Diras1 (ssRNA)
RNA: GGGAGUUCUACAGUCCGACGAUCGCUUCGAUAUCCGCAUGCUAUGAGUGGCUCCUGGGCCUGUGUCCCACCCAGAUGAGGGUGACUUAGAAUUCUGUGUUUAUGUGCCUGUGUGUGUGGAUGGGUGUGUGUCUGUCUUGGGAUGGGGUGUUCUUGCACCACUUUGUGUUCUUAGUGAGACCACAGUGUAAGUGGCCGUGUGUGUGUGUGGGGGGGGGCACCUAGACAUUGUGGUGUGUCUGUAUGGCUCUGUGUUUUCAGGGGUGGGUGACACAGGCCUGUCUGAUGAGCACCAGGUCUGUUCCUCUUGCGGUCGCACUAGUGUGGAAUUCUCGGGUGUCAAGG
B9: ENSMUSG00000043670.195|Diras1 (ssRNA)
RNA: GGGAGUUCUACAGUCCGACGAUCGCUUCGAUAUCCGCAUGCUAAGCCCCUGUGGUAUCUGCGAGACUGUCCAGGAGACUUGAGUGGCUCCUGGGCCUGUGUCCCACCCAGAUGAGGGUGACUUAGAAUUCUGUGUUUAUGUGCCUGUGUGUGUGGAUGGGUGUGUGUCUGUCUUGGGAUGGGGUGUUCUUGCACCACUUUGUGUUCUUAGUGAGACCACAGUGUAAGUGGCCGUGUGUGUGUGUGGGGGGGGGCACCUAGACAUUGUGGUGUGUCUGUAUGGCUCUGUGUUUUCAGGGGUGGGCUCUUGCGGUCGCACUAGUGUGGAAUUCUCGGGUGUCAAGG
B10: ENSMUSG00000043670.200|Diras1 (ssRNA)
RNA: GGGAGUUCUACAGUCCGACGAUCGCUUCGAUAUCCGCAUGCUAGAGACUUGAGUGGCUCCUGGGCCUGUGUCCCACCCAGAUGAGGGUGACUUAGAAUUCUGUGUUUAUGUGCCUGUGUGUGUGGAUGGGUGUGUGUCUGUCUUGGGAUGGGGUGUUCUUGCACCACUUUGUGUUCUUAGUGAGACCACAGUGUAAGUGGCCGUGUGUGUGUGUGGGGGGGGGCACCUAGACAUUGUGGUGUGUCUGUAUGGCUCUGUGUUUUCAGGGGUGGGUGACACAGGCCUGUCUGAUGAGCACCAGGUCUCUUGCGGUCGCACUAGUGUGGAAUUCUCGGGUGUCAAGG
B11: ENSMUSG00000043670.199|Diras1 (ssRNA)
RNA: GGGAGUUCUACAGUCCGACGAUCGCUUCGAUAUCCGCAUGCUAGUCCAGGAGACUUGAGUGGCUCCUGGGCCUGUGUCCCACCCAGAUGAGGGUGACUUAGAAUUCUGUGUUUAUGUGCCUGUGUGUGUGGAUGGGUGUGUGUCUGUCUUGGGAUGGGGUGUUCUUGCACCACUUUGUGUUCUUAGUGAGACCACAGUGUAAGUGGCCGUGUGUGUGUGUGGGGGGGGGCACCUAGACAUUGUGGUGUGUCUGUAUGGCUCUGUGUUUUCAGGGGUGGGUGACACAGGCCUGUCUGAUGAGCACUCUUGCGGUCGCACUAGUGUGGAAUUCUCGGGUGUCAAGG
B12: ENSMUSG00000043670.196|Diras1 (ssRNA)
RNA: GGGAGUUCUACAGUCCGACGAUCGCUUCGAUAUCCGCAUGCUAUGUGGUAUCUGCGAGACUGUCCAGGAGACUUGAGUGGCUCCUGGGCCUGUGUCCCACCCAGAUGAGGGUGACUUAGAAUUCUGUGUUUAUGUGCCUGUGUGUGUGGAUGGGUGUGUGUCUGUCUUGGGAUGGGGUGUUCUUGCACCACUUUGUGUUCUUAGUGAGACCACAGUGUAAGUGGCCGUGUGUGUGUGUGGGGGGGGGCACCUAGACAUUGUGGUGUGUCUGUAUGGCUCUGUGUUUUCAGGGGUGGGUGACACCUCUUGCGGUCGCACUAGUGUGGAAUUCUCGGGUGUCAAGG
B13: ENSMUSG00000043670.204|Diras1 (ssRNA)
RNA: GGGAGUUCUACAGUCCGACGAUCGCUUCGAUAUCCGCAUGCUAGUGUCCCACCCAGAUGAGGGUGACUUAGAAUUCUGUGUUUAUGUGCCUGUGUGUGUGGAUGGGUGUGUGUCUGUCUUGGGAUGGGGUGUUCUUGCACCACUUUGUGUUCUUAGUGAGACCACAGUGUAAGUGGCCGUGUGUGUGUGUGGGGGGGGGCACCUAGACAUUGUGGUGUGUCUGUAUGGCUCUGUGUUUUCAGGGGUGGGUGACACAGGCCUGUCUGAUGAGCACCAGGUCUGUUCCAGGCUGUGGCAAGCUGGCUCUUGCGGUCGCACUAGUGUGGAAUUCUCGGGUGUCAAGG
B14: ENSMUSG00000043670.206|Diras1 (ssRNA)
RNA: GGGAGUUCUACAGUCCGACGAUCGCUUCGAUAUCCGCAUGCUAGAUGAGGGUGACUUAGAAUUCUGUGUUUAUGUGCCUGUGUGUGUGGAUGGGUGUGUGUCUGUCUUGGGAUGGGGUGUUCUUGCACCACUUUGUGUUCUUAGUGAGACCACAGUGUAAGUGGCCGUGUGUGUGUGUGGGGGGGGGCACCUAGACAUUGUGGUGUGUCUGUAUGGCUCUGUGUUUUCAGGGGUGGGUGACACAGGCCUGUCUGAUGAGCACCAGGUCUGUUCCAGGCUGUGGCAAGCUGGCUCCUGGCUCAGCUCUUGCGGUCGCACUAGUGUGGAAUUCUCGGGUGUCAAGG
B15: ENSMUSG00000043670.216|Diras1 (ssRNA)
RNA: GGGAGUUCUACAGUCCGACGAUCGCUUCGAUAUCCGCAUGCUAGUCUUGGGAUGGGGUGUUCUUGCACCACUUUGUGUUCUUAGUGAGACCACAGUGUAAGUGGCCGUGUGUGUGUGUGGGGGGGGGCACCUAGACAUUGUGGUGUGUCUGUAUGGCUCUGUGUUUUCAGGGGUGGGUGACACAGGCCUGUCUGAUGAGCACCAGGUCUGUUCCAGGCUGUGGCAAGCUGGCUCCUGGCUCAGAAGUGACAAAGCUGCAGUACAGAGGCCUCAGUGUGAGGUCAUCACCUCACAGUGGCUACACUCUUGCGGUCGCACUAGUGUGGAAUUCUCGGGUGUCAAGG
B16: ENSMUSG00000043670.213|Diras1 (ssRNA)
RNA: GGGAGUUCUACAGUCCGACGAUCGCUUCGAUAUCCGCAUGCUAGUGGAUGGGUGUGUGUCUGUCUUGGGAUGGGGUGUUCUUGCACCACUUUGUGUUCUUAGUGAGACCACAGUGUAAGUGGCCGUGUGUGUGUGUGGGGGGGGGCACCUAGACAUUGUGGUGUGUCUGUAUGGCUCUGUGUUUUCAGGGGUGGGUGACACAGGCCUGUCUGAUGAGCACCAGGUCUGUUCCAGGCUGUGGCAAGCUGGCUCCUGGCUCAGAAGUGACAAAGCUGCAGUACAGAGGCCUCAGUGUGAGGUCAUCUCUUGCGGUCGCACUAGUGUGGAAUUCUCGGGUGUCAAGG

These binders were tested against TDP-43 (Homo sapiens, UniProt Q13148 1-414) (assay: RNA Bind-n-Seq with designed 260-mer pool; 25 mM Tris-HCl, 150 mM KCl, 3 mM MgCl2, BSA (printed 500 mg/mL), 20 units/mL SUPERase IN; pH not stated; 500 nM RNA pool, 1 h, 4 C; TDP-43 5, 50, 500 nM; high values mean tight binding). Conditions: protein: recombinant; tags: SBP (GST cleaved off with PreScission; pGEX-GST-SBP).
In short: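 For each oligo, R gives binding as its mapped-read-normalized abundance after pulldown divided by its abundance in input. Bead-captured SBP-tagged TDP-43 (5, 50 or 500 nM) was incubated with 500 nM of an in vitro-transcribed 260-nt 3′ UTR oligo pool for 1 h at 4 °C in 25 mM Tris-HCl, 150 mM KCl, 3 mM MgCl2, BSA and SUPERase IN on streptavidin beads. Washed, biotin-eluted RNA was reverse transcribed, PCR-amplified and sequenced.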

TDP-43, sequence (Q13148 whole entry): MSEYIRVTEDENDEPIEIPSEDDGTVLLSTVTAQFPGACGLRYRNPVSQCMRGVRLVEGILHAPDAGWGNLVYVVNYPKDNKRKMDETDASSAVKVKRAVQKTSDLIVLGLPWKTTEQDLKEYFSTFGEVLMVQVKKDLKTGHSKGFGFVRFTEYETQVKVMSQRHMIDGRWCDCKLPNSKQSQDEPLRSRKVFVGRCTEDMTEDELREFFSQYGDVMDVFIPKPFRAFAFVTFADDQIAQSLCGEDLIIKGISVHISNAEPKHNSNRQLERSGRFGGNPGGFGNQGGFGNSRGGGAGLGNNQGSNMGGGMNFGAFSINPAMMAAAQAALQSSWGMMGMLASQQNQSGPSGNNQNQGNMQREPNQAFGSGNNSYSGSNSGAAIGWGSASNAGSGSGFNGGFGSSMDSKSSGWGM

| Binder | binding signal |
| --- | --- |
| B1 | 0.307 R (bound/input frequency ratio) |
| B2 | 0.46 R (bound/input frequency ratio) |
| B3 | 0.033 R (bound/input frequency ratio) |
| B4 | 5.05 R (bound/input frequency ratio) |
| B5 | 1.55 R (bound/input frequency ratio) |
| B6 | 1.1 R (bound/input frequency ratio) |
| B7 | 7.91 R (bound/input frequency ratio) |
| B8 | 4.7 R (bound/input frequency ratio) |
| B9 | 5.71 R (bound/input frequency ratio) |
| B10 | 11.3 R (bound/input frequency ratio) |
| B11 | 5.44 R (bound/input frequency ratio) |
| B12 | 6.21 R (bound/input frequency ratio) |
| B13 | 6.58 R (bound/input frequency ratio) |
| B14 | 6.69 R (bound/input frequency ratio) |
| B15 | 3.28 R (bound/input frequency ratio) |
| B16 | 6.42 R (bound/input frequency ratio) |
